Results filed as inconclusive are left out. Calls of active or inactive are those of the source. The calls were made as follows, unless noted: active = hit-call score of the fitted dose curve at least 0.9, where 1 is the maximum; inconclusive = response in the unintended direction; inactive = score below 0.9.
Columns and labels:
[1] = TOX21_p53_BLA_p2_viability: Viability Assessment in the Tox21 HCT-116 p53 Agonism Beta-lactamase Assay, Phase 2 (AID 2283591);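 also: compound exposure lasted 16 h at 37 °C; actives lower the ATP signal meaning cytotoxicity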
Summary of the method: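 HCT116 p53-bla cells, 4000/well, dosed after 5 h plating (217-fold dilution of DMSO stocks) and incubated 16 h at 37C. Viability taken as cellular ATP by CellTiter-Glo luminescence after 30 min RT; signal loss marks cytotoxicity.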

[2] = target: Cellular tumor antigen p53 (Homo sapiens) (UniProt P04637); assay: TOX21_p53_BLA_p2_ratio: Tox21 HCT-116 p53 Agonism Beta-lactamase Assay, Ratio, Phase 2 (AID 2283592)
Sequence of Cellular tumor antigen p53 (Homo sapiens) (P04637 whole entry, looked up): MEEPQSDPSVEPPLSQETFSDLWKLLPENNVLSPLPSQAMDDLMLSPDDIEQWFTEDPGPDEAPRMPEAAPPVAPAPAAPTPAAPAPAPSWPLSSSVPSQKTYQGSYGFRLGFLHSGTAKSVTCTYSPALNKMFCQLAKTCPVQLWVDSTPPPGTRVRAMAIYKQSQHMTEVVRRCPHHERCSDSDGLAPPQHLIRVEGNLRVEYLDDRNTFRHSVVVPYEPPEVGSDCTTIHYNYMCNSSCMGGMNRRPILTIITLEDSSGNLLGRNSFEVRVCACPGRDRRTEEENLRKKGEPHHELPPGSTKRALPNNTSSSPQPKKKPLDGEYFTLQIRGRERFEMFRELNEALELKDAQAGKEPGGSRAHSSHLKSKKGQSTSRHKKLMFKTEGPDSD
Summary of the method: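 Human colon HCT116 cells with an inducible p53 beta-lactamase reporter are exposed to test chemicals for 16 h at 37C. Reporter induction is read as the 460/530 nm emission ratio after CCF4-AM loading, normalized to DMSO.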

[3] = TOX21_p53_BLA_p3_viability: Viability Assessment in the Tox21 HCT-116 p53 Agonism Beta-lactamase Assay, Phase 3 (AID 2283593);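 also: cells exposed to compound for 16 h before reading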
Summary of the method: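 HCT116 cells, 4000/well, dosed 5 h after plating by pin transfer (217-fold dilution from DMSO stock) and incubated 16 h at 37C, 5% CO2. Viability read as ATP luminescence with CellTiter-Glo after 30 min at room temperature.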

[4] = target: Cellular tumor antigen p53 (Homo sapiens) (UniProt P04637); assay: TOX21_p53_BLA_p3_ratio: Tox21 HCT-116 p53 Agonism Beta-lactamase Assay, Ratio, Phase 3 (AID 2283596)
Summary of the method: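 HCT116 p53-bla cells (4000/well) given compound in DMSO (217-fold dilution) after 5 h, incubated 16 h at 37C. CCF4-AM substrate 2 h at room temperature; 460/530 nm emission ratio, gain fitted against DMSO.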

[5] = target: Cellular tumor antigen p53 (Homo sapiens) (UniProt P04637); assay: TOX21_p53_BLA_p5_ratio: Tox21 HCT-116 p53 Agonism Beta-lactamase Assay, Ratio, Phase 5 (AID 2283599)
Summary of the method: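 HCT-116 p53-bla cells (4000/well) plated 5 h, dosed with compound (217-fold DMSO dilution) for 16 h at 37 C; CCF4-AM substrate 2 h at room temperature. Activity is the 460/530 nm emission ratio (405 nm excitation), fitted in gain-of-signal direction versus DMSO.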

[6] = target: Cellular tumor antigen p53 (Homo sapiens) (UniProt P04637); assay: TOX21_p53_BLA_p4_ratio: Tox21 HCT-116 p53 Agonism Beta-lactamase Assay, Ratio, Phase 4 (AID 2283601)
Summary of the method: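 HCT-116 p53 beta-lactamase reporter cells (4000/well) preincubated 5 h, then compound (217-fold dilution of DMSO stock) for 16 h at 37C. CCF4-AM substrate added 2 h at room temperature; 460/530 nm emission ratio fitted upward versus DMSO.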

[7] = TOX21_TRB_BLA_Antagonist_Followup_viability: Viability Assessment in the Tox21 Thyroid Hormone Receptor beta Antagonism Beta-lactamase (BLA) Follow-Up Assay (AID 2283961)
Summary of the method: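 In the same wells as the reporter read, cell health was gauged by CellTiter-Glo ATP luminescence, with signal loss indicating reduced viability. Cells had been exposed to test compounds for 18 h.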

[8] = target: Retinoic acid receptor RXR-alpha (Homo sapiens) (UniProt P19793); assay: TOX21_TR_RXR_BLA_Antagonist_Followup_ratio: Tox21 Thyroid Hormone Receptor beta Retinoid X Receptor alpha (RXRa) Antagonism Beta-lactamase (BLA) Follow-Up Assay, Ratio (AID 2283972)
Sequence of Retinoic acid receptor RXR-alpha (Homo sapiens) (P19793 whole entry, looked up): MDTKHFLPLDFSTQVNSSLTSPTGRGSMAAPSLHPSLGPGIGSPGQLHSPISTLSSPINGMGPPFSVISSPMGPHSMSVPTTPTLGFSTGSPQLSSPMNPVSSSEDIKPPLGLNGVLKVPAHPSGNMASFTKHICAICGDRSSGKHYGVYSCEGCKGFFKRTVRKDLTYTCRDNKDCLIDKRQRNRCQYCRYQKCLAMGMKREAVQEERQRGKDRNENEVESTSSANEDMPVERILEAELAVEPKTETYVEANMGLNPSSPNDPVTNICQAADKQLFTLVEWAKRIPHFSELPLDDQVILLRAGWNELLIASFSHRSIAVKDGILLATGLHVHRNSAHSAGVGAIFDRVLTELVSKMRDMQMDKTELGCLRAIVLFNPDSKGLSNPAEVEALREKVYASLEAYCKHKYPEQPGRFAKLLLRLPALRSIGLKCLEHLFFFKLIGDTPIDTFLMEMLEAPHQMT
Summary of the method: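 Compounds were tested in triplicate at 11 concentrations on RXRa-bla HEK293T cells for 16 h. Substrate cleavage ratio, normalized to DMSO, gave the endpoint.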

[9] = TOX21_TR_RXR_BLA_Antagonist_Followup_viability: Viability Assessment in the Tox21 Thyroid Hormone Receptor beta Retinoid X Receptor alpha (RXRa) Antagonism Beta-lactamase (BLA) Follow-Up Assay (AID 2283979)
Summary of the method: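 RXRa-bla HEK293T cells (2,500/well, phenol red-free DMEM, 2% charcoal-stripped FBS) were attached 5 h, then exposed to compounds at 11 concentrations in triplicate for 16 h at 37C. Viability measured by CellTiter-Glo ATP luminescence, bidirectional fitting versus DMSO.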

[10] = CCTE_Deisenroth_AIME_96WELL_CTox_Active: Cytotoxicity Assessment (CTOX) in CCTE's 96-well Estrogen Receptor Transactivation Assay with AIME metabolic competence (metabolism positive), Deisenroth Lab (AID 2284028)
Summary of the method: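 Chemicals (0.002–200 uM) were first incubated 2 h with alginate-immobilized phenobarbital/beta-naphthoflavone-induced male rat liver S9; conditioned medium then went onto VM7Luc4E2 cells for 24 h, with viability read by protease-substrate fluorescence, fitted bidirectionally.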

[11] = CCTE_Deisenroth_AIME_96WELL_CTox_Inactive: Cytotoxicity Assessment (CTOX) in CCTE's 96-well Estrogen Receptor Transactivation Assay without AIME metabolic competence (metabolism negative), Deisenroth Lab (AID 2284029)
Summary of the method: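 Chemicals (0.002 - 200 uM, 10 points) incubated 2 h with alginate-water microspheres (no S9), then medium moved onto VM7Luc4E2 cells for 24 h. Viability by protease-substrate cleavage to fluorescent probe; bidirectional fitting.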

[12] = ACEA_ER_AUC_viability: ACEA Biosciences xCELLigence Real-Time Cell Analysis on Estrogen Receptor Agonism for Viability (AID 2283782);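 also: continuous compound exposure with impedance area under curve over 80 h; hit means loss of impedance signal meaning reduced cell growth or viability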
Summary of the method: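 T47D cells preconditioned in phenol red-free RPMI with charcoal-stripped FBS, then dosed with 8-point 1:4 series from 100 uM (up to 0.5% DMSO). Impedance monitored up to ~80 h; area-under-curve loss versus DMSO taken as viability.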

[13] = CCTE_Harrill_HTTr_Viability_MCF7: CCTE's 6-hour Cell Viability Assessment for the High-Throughput Transcriptomics (HTTr) Platform, in MCF-7 cells cultured in DMEM + 10% fetal bovine serum, Harrill Lab (AID 2284010; active = hit-call score of the fitted dose curve at least 0.9, where 1 is the maximum; inactive = score below 0.9)
Summary of the method: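 Cells were dosed with chemicals in an eight-point dilution series, imaged 6 hours later for propidium iodide uptake, and the endpoint was analyzed by bidirectional fitting against DMSO as negative control.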

[14] = CCTE_Harrill_HTTr_Apoptosis_MCF7: CCTE's 6-hour Apoptosis Assessment for the High-Throughput Transcriptomics (HTTr) Platform, in MCF-7 cells cultured in DMEM + 10% fetal bovine serum, Harrill Lab (AID 2284011; active = hit-call score of the fitted dose curve at least 0.9, where 1 is the maximum; inactive = score below 0.9)
Summary of the method: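 Apoptosis in MCF-7 cells grown in DMEM with 10% fetal bovine serum was scored after a six hour exposure by high content imaging of caspase-3/7 activation (CellEvent Caspase 3/7 Green), with DMSO serving as negative control and baseline.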

[15] = TOX21_p53_BLA_p5_viability: Viability Assessment in the Tox21 HCT-116 p53 Agonism Beta-lactamase Assay, Phase 5 (AID 2283600)
Summary of the method: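 Seeded cells (4000/well) settle 5 h before compound addition. Plates then incubate 16 h at 37C, receive FRET substrate for 2 h, and finally CellTiter-Glo, with luminescence measured after a 30 min room-temperature incubation.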

[16] = TOX21_p53_BLA_p4_viability: Viability Assessment in the Tox21 HCT-116 p53 Agonism Beta-lactamase Assay, Phase 4 (AID 2283597);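 also: hits lower the luminescence signal meaning cytotoxicity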
Summary of the method: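 Luminescent ATP readout (CellTiter-Glo, 30 min, room temperature) in the same wells as the p53 bla ratio. HCT116 cells were treated for 16 h at 37C with DMSO-dissolved compounds.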

Measured: AC50

CC1(C)S[C@@H]2[C@H](NC(=O)C(N)c3ccccc3)C(=O)N2[C@H]1C(=O)OC1OC(=O)c2ccccc21 (some centres not stated)
inactive: [1] | [2] | [3] | [4] | [5] | [6] | [7] | [8] | [9]

CC(=O)c1sc(C)nc1C
inactive: [1] | [2] | [3] | [4] | [5] | [6]

CC(C)(c1ccccc1)c1ccccc1
inactive: [1] | [2] | [3] | [4] | [5] | [6] | [10] | [11]

COc1ccc2cc([C@H](C)C(=O)O)ccc2c1
inactive: [1] | [2] | [3] | [4] | [5] | [6] | [12] | [13] | [14]

COc1ccc2cc1Oc1cc3c(cc1OC)CC[N+](C)(C)[C@H]3Cc1ccc(cc1)Oc1c(OC)c(OC)cc3c1[C@@H](C2)[N+](C)(C)CC3
inactive: [1] | [2] | [3] | [4] | [5] | [6]

C[C@H](/C=C/[C@H](C)C(C)(C)O)[C@H]1CC[C@H]2/C(=C/C=C3C[C@@H](O)C[C@H](O)C3)CCC[C@]12C
active: [3] 30 µM
inactive: [1] | [2] | [4] | [15]

O=C=Nc1cccc(C(F)(F)F)c1
active: [2] 86.2 µM
inactive: [1] | [3] | [4] | [5] | [6]

C[C@H](NCCc1ccc(O)cc1)[C@H](O)c1ccc(O)cc1
inactive: [1] | [2] | [3] | [4] | [5] | [6]

Nc1ccc(S(=O)(=O)Nc2ccccn2)cc1
inactive: [1] | [2] | [3] | [4] | [5] | [6]

O=C(O)C(Cc1cc(I)c(O)c(I)c1)c1ccccc1 (configuration not stated)
inactive: [1] | [2] | [3] | [4] | [5] | [6]

O=C(O)CCC(=O)OC[C@@H](NC(=O)C(Cl)Cl)[C@H](O)c1ccc([N+](=O)[O-])cc1
inactive: [1] | [2] | [3] | [4] | [15]

CC(=O)N[C@@H](CS)C(=O)O
inactive: [1] | [2] | [3] | [4] | [5] | [6]

CC1=C(C)C(=O)C(CCCCC#CCCCC#CCO)=C(C)C1=O
inactive: [1] | [2] | [3] | [4] | [6]

CCCCCC=CCC=CCCCCCCCC(=O)OCC
inactive: [1] | [2] | [3] | [16]

Reference: PubChem BioAssay (EPA / NIEHS)
